# Data: PubChem BioAssay
# Active and inactive are the calls of the source.
# How the values were obtained:
# Albumin (Bos taurus) = Albumin (Bos taurus) (UniProt P02769); test: compounds binding labelled BSA control protein – biochemical, small-molecule microarray, Alexa647 label, 635/667 nm fluorescence, artefact control for SMM control protein annotation, profiling panel (AID 1118); conditions: BSA-A647 binding, fluorescence 635 nm, higher = more signal;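 further: score merges 667 nm emission intensity and signal-to-noise per printed compound spot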
# [1] = probe aXIP binding to arrayed compounds – biochemical, NeuroSMM set, 635/667 nm fluorescence, primary screen (AID 1119); conditions: small-molecule microarray, higher = more signal, called active from +8 up or from −8 down;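 further: probe is the protein aXip251-270 applied at 1 µg/mL to compound-printed slides; binding of probe to printed compounds measured as 667 nm fluorescence plus signal to noise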
# [2] = probe aNOTCH3 binding on compound microarray – biochemical, small-molecule microarray, 635/667 nm fluorescence, primary screen (AID 1120); conditions: higher = more signal;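 further: probe is a biotin-tagged antibody raised against NOTCH3 rather than NOTCH3 protein; score merges spot fluorescence near 667 nm with spot signal to noise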
# [3] = probe aNOTCH2 binding on compound microarray – biochemical, small-molecule microarray, 635/667 nm fluorescence, primary screen (AID 1121); conditions: higher = more signal;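 further: score merges feature fluorescence read at 667 nm with its signal to noise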
# [4] = target: Carbonic anhydrase 2 (Homo sapiens) (UniProt P00918); test: compounds binding carbonic anhydrase 2 – biochemical, small-molecule microarray, Alexa647-labelled CAII, profiling panel (AID 1122); conditions: CAII-A647 binding fluorescence, higher = more signal
# [5] = COS7 lysate on small-molecule microarray, probe aHis, 635 nm (AID 1123); conditions: COS7 cell lysate, fluorescence, higher = more signal;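 further: z-score combines 667nm fluorescence intensity with signal-to-noise per printed compound spot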
# [6] = probe aLAP1 signal on lysate-treated microarray – cell lysate, small-molecule microarray, COS7 lysate, primary screen (AID 1124); conditions: probe aLAP1, fluorescence, higher = more signal;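 further: lysate comes from COS7 cells expressing LAP1 and is applied at 0.3 µg/mL; score merges spot fluorescence near 667 nm with signal-to-noise over triplicate slides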
# Sam68 (KHDRBS1) = test: compounds binding KHDRBS1 protein – biochemical, small-molecule microarray, 635 nm fluorescence, primary screen (AID 1125); conditions: higher = more signal;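 further: score merges 667 nm channel intensity with signal to noise over triplicate slides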
# [7] = tested on: Chordin-like protein 2 (CHRDL2); test: compounds binding chordin-like 2 – biochemical, small-molecule microarray, 635 nm fluorescence, primary screen (AID 1126); conditions: fluorescence 635 nm, higher = more signal;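 further: printed compound slides probed with Chrdl2 protein at 4 µg/mL for 1 h at 4 C; score merges 667 nm emission intensity with signal to noise over three replicate slides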
# [8] = target: Concanavalin-A (Canavalia ensiformis) (UniProt P02866); test: compounds binding concanavalin A lectin – biochemical, small-molecule microarray, Alexa647 label, 635 nm, artefact control for SMM control protein annotation, primary screen (AID 1127); conditions: ConA-A647 binding fluorescence, higher = more signal;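 further: z combines 667 nm emission intensity with signal-to-noise across three replicate slides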
# [9] = compounds binding Alexa647 anti-His antibody – biochemical, small-molecule microarray, 635 nm fluorescence, artefact control for SMM control protein annotation, primary screen (AID 1128); conditions: higher = more signal;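 further: score merges feature fluorescence with signal-to-noise for each printed compound spot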
# [10] = tested on: Human papillomavirus type 1a E7 protein (residues 1-88); test: HPV1a E7 small-molecule binders, primary screen, biochemical, small-molecule microarray, residues 1-88, 635 nm (AID 1129); conditions: small-molecule microarray binding, fluorescence 635 nm; higher = more signal
# [11] = target: Focal adhesion kinase 1 (Homo sapiens) (UniProt Q05397); test: PTK2 protein binding on printed compound slides – biochemical, small-molecule microarray, 635/667 nm fluorescence, BSA, DTT, primary screen (AID 1130); conditions: 635 nm fluorescence, higher = more signal;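 further: composite of spot emission at 667 nm and signal to noise over triplicate slides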
# [12] = tested on: Fibrinogen (Alexa647-labelled); test: Alexa647-fibrinogen binding to printed small molecules – biochemical, small-molecule microarray, 635/667 nm fluorescence, artefact control for SMM control-protein annotation, profiling panel (AID 1131); conditions: fibrinogen-A647 binding fluorescence, higher = more signal;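 further: z-score merges 667 nm fluorescence with per-spot signal-to-noise over triplicate slides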
# [13] = target: Follistatin (Homo sapiens) (UniProt P19883); test: FST protein binding to printed compounds – biochemical, small-molecule microarray, 635/667 nm fluorescence, primary screen (AID 1132); conditions: 635 nm fluorescence, higher = more signal
# [14] = target: Fibroblast growth factor 2 (Homo sapiens) (UniProt P09038); test: basic fibroblast growth factor binding to printed compounds – biochemical, small-molecule microarray, 635/667 nm fluorescence, primary screen (AID 1133); conditions: FGF2, fluorescence 635/667, higher = more signal
# [15] = JC-1 mitochondrial potential readout, lung cancer cells – cell-based, A549, JC-1 fluorescence, basal, 24 h, 100 nL, profiling panel (AID 1138); conditions: higher = more signal;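 further: A549 lung adenocarcinoma cells under basal conditions with no added stimulus; test concentration not given here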
# Lefty1 = Lefty1 protein binding to printed compounds – biochemical, small-molecule microarray, 635/667 nm fluorescence, primary screen (AID 1139); conditions: fluorescence 635/667, higher = more signal
# [16] = tested on: wheat germ agglutinin (Triticum aestivum), Alexa647-labelled; test: Alexa647-WGA lectin binding to printed small molecules – biochemical, small-molecule microarray, 635/667 nm fluorescence, artefact control for SMM control-protein annotation, profiling panel (AID 1140); conditions: WGA-A647 binding, 635 nm fluorescence, higher = more signal;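 further: score merges 667 nm feature emission with signal to noise over triplicate slides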
# [17] = target: Luciferin 4-monooxygenase (Photinus pyralis) (UniProt P08659); test: inhibition of purified Photinus pyralis luciferase – biochemical, luminescence, purified enzyme, 2006 set, primary screen (AID 1141); conditions: purified firefly luciferase, SteadyGlo luminescence, 30 min; higher = more signal, called active from +8 up or from −8 down;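 further: cell-free assay with purified firefly luciferase at 100 ng per well in PBS; test concentration not given here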
# Chain of Luciferin 4-monooxygenase (Photinus pyralis) (P08659 whole entry, looked up): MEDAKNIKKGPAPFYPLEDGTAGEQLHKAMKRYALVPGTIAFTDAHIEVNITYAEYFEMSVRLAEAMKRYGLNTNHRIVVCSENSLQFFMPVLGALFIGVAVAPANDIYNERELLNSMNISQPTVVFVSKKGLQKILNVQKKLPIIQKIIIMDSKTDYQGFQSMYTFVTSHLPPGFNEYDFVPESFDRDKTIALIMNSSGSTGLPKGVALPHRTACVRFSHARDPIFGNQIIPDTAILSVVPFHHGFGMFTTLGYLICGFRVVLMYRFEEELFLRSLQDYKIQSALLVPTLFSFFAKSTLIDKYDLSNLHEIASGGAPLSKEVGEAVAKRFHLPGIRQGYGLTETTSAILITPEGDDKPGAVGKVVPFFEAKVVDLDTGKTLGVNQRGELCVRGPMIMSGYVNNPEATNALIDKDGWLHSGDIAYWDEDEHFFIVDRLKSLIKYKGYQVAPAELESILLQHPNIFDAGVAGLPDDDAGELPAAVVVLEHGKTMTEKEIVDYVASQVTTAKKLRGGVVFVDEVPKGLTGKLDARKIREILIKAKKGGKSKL
# Chain of Albumin (Bos taurus) (P02769 whole entry, looked up): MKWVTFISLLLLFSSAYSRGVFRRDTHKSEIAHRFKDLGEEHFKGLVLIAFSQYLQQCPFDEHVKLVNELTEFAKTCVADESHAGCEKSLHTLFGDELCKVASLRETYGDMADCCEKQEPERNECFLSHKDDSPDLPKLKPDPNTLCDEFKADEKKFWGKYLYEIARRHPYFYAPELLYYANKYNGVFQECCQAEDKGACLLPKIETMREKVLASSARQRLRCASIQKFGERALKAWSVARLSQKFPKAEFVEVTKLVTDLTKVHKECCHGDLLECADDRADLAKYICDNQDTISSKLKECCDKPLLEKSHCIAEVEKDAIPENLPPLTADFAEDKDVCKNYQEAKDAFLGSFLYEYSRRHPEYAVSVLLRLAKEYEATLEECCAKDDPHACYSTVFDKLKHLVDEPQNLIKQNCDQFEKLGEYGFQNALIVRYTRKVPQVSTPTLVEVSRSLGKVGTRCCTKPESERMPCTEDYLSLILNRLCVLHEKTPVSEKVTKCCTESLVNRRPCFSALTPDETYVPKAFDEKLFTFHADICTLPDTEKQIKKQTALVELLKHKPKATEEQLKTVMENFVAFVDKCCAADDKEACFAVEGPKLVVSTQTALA
# Chain of Follistatin (Homo sapiens) (P19883 whole entry, looked up): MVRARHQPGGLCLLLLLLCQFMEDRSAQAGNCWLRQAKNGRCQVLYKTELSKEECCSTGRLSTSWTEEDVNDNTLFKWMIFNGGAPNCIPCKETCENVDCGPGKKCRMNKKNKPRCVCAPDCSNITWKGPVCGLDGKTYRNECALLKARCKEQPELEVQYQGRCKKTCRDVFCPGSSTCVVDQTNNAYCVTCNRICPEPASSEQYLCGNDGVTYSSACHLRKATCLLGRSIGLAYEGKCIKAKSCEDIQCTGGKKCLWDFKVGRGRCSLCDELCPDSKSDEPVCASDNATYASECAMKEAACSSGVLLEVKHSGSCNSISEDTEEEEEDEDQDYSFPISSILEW
# Chain of Focal adhesion kinase 1 (Homo sapiens) (Q05397 whole entry, looked up): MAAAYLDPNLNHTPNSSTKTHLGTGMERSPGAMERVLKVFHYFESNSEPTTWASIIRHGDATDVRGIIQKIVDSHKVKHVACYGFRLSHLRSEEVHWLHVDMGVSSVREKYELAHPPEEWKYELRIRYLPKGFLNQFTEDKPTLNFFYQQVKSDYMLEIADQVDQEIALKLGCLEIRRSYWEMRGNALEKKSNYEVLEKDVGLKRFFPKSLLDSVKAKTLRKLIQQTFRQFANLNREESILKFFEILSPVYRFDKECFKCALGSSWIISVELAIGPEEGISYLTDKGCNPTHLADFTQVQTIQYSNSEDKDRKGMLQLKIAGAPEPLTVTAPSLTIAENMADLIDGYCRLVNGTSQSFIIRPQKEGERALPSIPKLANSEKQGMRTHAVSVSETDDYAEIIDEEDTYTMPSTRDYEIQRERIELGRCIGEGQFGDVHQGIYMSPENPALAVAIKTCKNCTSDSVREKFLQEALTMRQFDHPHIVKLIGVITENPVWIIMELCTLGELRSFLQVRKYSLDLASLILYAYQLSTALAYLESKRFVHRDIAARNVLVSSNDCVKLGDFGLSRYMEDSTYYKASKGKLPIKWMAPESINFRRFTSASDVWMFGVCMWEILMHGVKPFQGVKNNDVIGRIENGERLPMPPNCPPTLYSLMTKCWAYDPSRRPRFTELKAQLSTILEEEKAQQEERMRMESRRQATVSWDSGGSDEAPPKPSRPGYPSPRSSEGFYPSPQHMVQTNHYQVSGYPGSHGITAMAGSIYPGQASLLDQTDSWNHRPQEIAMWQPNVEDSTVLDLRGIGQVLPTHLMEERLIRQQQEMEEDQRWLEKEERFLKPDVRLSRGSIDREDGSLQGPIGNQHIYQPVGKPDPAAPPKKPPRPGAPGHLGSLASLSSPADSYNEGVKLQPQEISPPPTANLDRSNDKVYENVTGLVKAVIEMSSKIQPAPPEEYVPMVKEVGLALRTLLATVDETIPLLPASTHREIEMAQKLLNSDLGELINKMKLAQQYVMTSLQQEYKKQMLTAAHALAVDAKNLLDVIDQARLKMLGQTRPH
# Chain of Fibroblast growth factor 2 (Homo sapiens) (P09038 whole entry, looked up): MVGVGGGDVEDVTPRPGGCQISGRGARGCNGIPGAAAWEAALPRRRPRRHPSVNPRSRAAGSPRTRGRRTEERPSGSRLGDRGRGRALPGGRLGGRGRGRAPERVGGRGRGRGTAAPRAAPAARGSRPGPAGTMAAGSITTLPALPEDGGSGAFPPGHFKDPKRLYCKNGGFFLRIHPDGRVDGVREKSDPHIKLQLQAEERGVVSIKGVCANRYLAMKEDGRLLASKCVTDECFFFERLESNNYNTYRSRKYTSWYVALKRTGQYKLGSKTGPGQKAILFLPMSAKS
# Chain of Concanavalin-A (Canavalia ensiformis) (P02866 whole entry, looked up): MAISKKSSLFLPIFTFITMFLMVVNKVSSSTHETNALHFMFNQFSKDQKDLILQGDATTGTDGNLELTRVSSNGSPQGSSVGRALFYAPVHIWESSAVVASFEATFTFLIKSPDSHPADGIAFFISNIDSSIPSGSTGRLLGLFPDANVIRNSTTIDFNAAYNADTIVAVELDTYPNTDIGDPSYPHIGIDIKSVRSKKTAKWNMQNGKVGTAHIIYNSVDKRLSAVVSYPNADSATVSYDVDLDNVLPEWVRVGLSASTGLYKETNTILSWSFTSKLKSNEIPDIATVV
Structure (SMILES),composite z-score (Albumin (Bos taurus)),composite Z-score [1],composite z-score [2],composite z-score [3],composite z-score [4],composite z-score [5],composite z-score [6],composite z-score (Sam68 (KHDRBS1)),composite z-score [7],composite z-score [8],composite z-score [9],composite z-score [10],composite z-score [11],composite z-score [12],composite z-score [13],composite z-score [14],z-score [15],composite z-score (Lefty1),composite z-score [16],z-score [17]
CC(C)(C)OC(=O)CC[C@@]12N=C(c3ccc(OCCCO)cc3)O[C@@H]1c1ccccc1CN(Cc1ccccc1)C2=O,-0.478,0.976 (inactive),0.0026,-0.11,0.418,1.73,-0.0961,1.31,-0.0229,1.1,2.46,1.18,1.36,0.357,1.32,1.43,1.09,0.377,0.438,-1.59 (inactive)
NCCCCCCNC(=O)[C@@H]1C[C@@H]2C(=O)N[C@@H](Cc3ccccc3)C(=O)N2[C@@H]1c1ccc(O)cc1,0.676,0.755 (inactive),0.0418,-0.112,0.65,0.68,0.915,1.06,0.283,1.12,1.94,0.434,0.332,0.63,0.898,0.312,0.613,0.104,0.931,-1.15 (inactive)
C=C(CCCC)/C(=C/C[C@H](OC(=O)c1ccncc1)c1ccc(CO)o1)c1cnc2ccccc2c1,0.295,-0.0961 (inactive),0.227,-0.0942,0.84,0.368,0.0647,1.3,0.699,1.04,0.475,1.18,0.291,0.0311,1.38,0.722,1.45,1.38,1.28,-2.94 (inactive)
CCN(CC)c1ccc(N2CC=CC34O[C@@H]5C=CCOC(=O)[C@@H]5[C@H]3C(=O)N(C(C)CO)[C@@H]4C2=O)cc1 (stereo not given in full),-1.28,-0.237 (inactive),-0.213,-0.126,0.0808,-0.67,0.0745,-1.69,-1.35,-1.51,-1.34,-1.28,-1.02,-2.61,-1.04,-1.13,1.39,-1.65,-1.07,-0.822 (inactive)
C=CC[C@@]1(C(=O)NCc2ccccc2)N=C(c2ccc(OCCCO)cc2)O[C@@H]1c1ccccc1,0.864,0.118 (inactive),0.0762,-0.061,0.493,2.56,0.268,0.966,-0.353,0.454,1.11,1.16,0.997,-0.017,-0.646,-1.1,0.215,-0.865,0.539,-1.05 (inactive)
O=C(O)[C@H]1C[C@H]2C(=O)NCC(=O)N2[C@H]1c1cccc(OCCO)c1,-0.542,0.0953 (inactive),0.173,-0.126,0.502,0.787,-0.156,0.89,0.0805,1.09,1.48,0.221,0.457,0.742,1.27,0.161,1.14,-0.13,0.655,-1.6 (inactive)
COc1ccc(C#Cc2ccc3c(c2)[C@]2(C(=O)N3)[C@H](c3ccc(O)cc3)N3[C@H](c4ccccc4)[C@H](c4ccccc4)OC(=O)[C@H]3[C@@H]2C(=O)N2CCN(c3ncccn3)CC2)cc1,0.888,4.41 (inactive),0.116,0.0557,0.462,0.868,0.97,1.31,-0.176,1.08,1.2,0.885,1.71,0.763,0.722,0.143,-0.308,-0.151,0.929,-1.27 (inactive)
COc1ccc([Si](C)(C)[C@H]2[C@H](CC(=O)N(CCO)Cc3ccccc3)O[C@@]3(C(=O)N(Cc4ccc(N5CCC5=O)cc4)c4ccccc43)[C@@H]2C)cc1,0.101,0.506 (inactive),-0.219,-0.141,0.339,0.888,0.371,-0.114,0.286,0.385,0.122,-0.178,0.13,0.158,0.41,0.11,0.0735,-0.143,0.429,-1.23 (inactive)
C[C@@H](OCc1ccccc1)C1NC(=O)[C@@]23C(=O)N[C@@H](Cc4ccccc4)C2[C@H](C)[C@@]2(C)O[C@H]2C3/C=C/C/C=C\CNC(=O)[C@@H]2CCCN2C1=O (stereo not given in full),-0.149,-0.216 (inactive),-0.0921,-0.147,0.619,-0.357,-0.296,-0.898,0.377,-0.896,-0.0278,-0.443,-0.709,-0.632,0.0944,0.166,2.49,0.0078,-0.927,-1.45 (inactive)
C=C(CCCC)/C(=C/C[C@@H](OC(=O)c1ccncc1)c1ccc(OCCO)cc1)c1cnc2ccccc2c1,0.26,-0.0966 (inactive),0.135,-0.0859,0.948,0.814,2.07,1.03,1.44,1.15,0.921,0.775,-0.438,0.577,1.44,1.62,0.985,1.64,1.35,-2.3 (inactive)
COc1ccc(C(=O)Nc2cccc(CN3C(=O)[C@@]4(O[C@@H](CCO)[C@H]([Si](C)(C)c5ccc(OC)cc5)[C@H]4C)c4ccccc43)c2)cc1,0.558,-0.0927 (inactive),-0.0343,-0.14,0.211,0.421,0.0002,1.18,-0.143,1.01,0.338,1.07,-0.177,0.795,1,-0.169,-1.29,0.143,0.327,-1.96 (inactive)
